Assay results: PubChem BioAssay (NCI)
The panel holds about 79,000 compounds, 15% with a hit somewhere; the sample as a whole holds those more often. A number with no mark means an inactive call. The source made the active and inactive calls. Rule as the data show it: active = growth inhibition above about 70%; inactive = the rest.

What was measured:
[1] = NCI Yeast Anticancer Drug Screen. Data for the rad52 strain (AID 147);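 also: 0% = growth of vehicle-treated control cultures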; conditions: S. cerevisiae rad52 mutant growth inhibition, stronger effect = higher value
Method in brief: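 Growth of repair-deficient yeast cells was compared between compound-treated and vehicle-treated cultures to give percent inhibition.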

[2] = NCI Yeast Anticancer Drug Screen. Data for the wt1 strain (AID 149);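 also: 0% = growth of vehicle-treated wt1 cultures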; conditions: S. cerevisiae wt1 strain (SPY 50644) growth inhibition, stronger effect = higher value
Method in brief: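 wt1 yeast, compound-treated; % growth inhibition vs vehicle control.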

[3] = NCI Yeast Anticancer Drug Screen. Data for the rad50EPP+ strain (AID 151);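 also: 0% = growth of vehicle-treated control cultures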; conditions: S. cerevisiae rad50 mutant strain, stronger effect = higher value
Method in brief: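 Measured: growth inhibition of rad50EPP+ yeast. Reference: vehicle-treated controls. Screen uses strains with defined genetic alterations in DNA damage repair or cell cycle control.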

[4] = NCI Yeast Anticancer Drug Screen. Data for the mgt1 strain (AID 153); conditions: S. cerevisiae mgt1 mutant growth inhibition, stronger effect = higher value
Method in brief: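 Compounds were applied to mgt1 mutant yeast, and growth was then compared against vehicle-treated control cultures to give percent inhibition.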

[5] = NCI Yeast Anticancer Drug Screen. Data for the rad50 strain (AID 155);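 also: 0% = growth of vehicle-only cultures of the same strain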; conditions: S. cerevisiae rad50 strain growth inhibition, stronger effect = higher value
Method in brief: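 Genetically altered yeast (DNA repair pathway); compound treatment; growth inhibition vs vehicle ctrl.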

[6] = NCI Yeast Anticancer Drug Screen. Data for the mec2-1 strain (AID 157); conditions: S. cerevisiae mec2-1 strain, stronger effect = higher value
Method in brief: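 Compounds were applied to mec2-1 yeast cells. Their growth was then compared with that of vehicle-treated cultures to give growth inhibition.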

[7] = NCI Yeast Anticancer Drug Screen. Data for the rad14 strain (AID 159);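 also: 0% = growth of vehicle-treated control cultures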; conditions: S. cerevisiae rad14 strain growth inhibition, stronger effect = higher value
Method in brief: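 Test compounds were applied to a repair-deficient yeast strain. Its growth was then compared with that of cultures given vehicle alone, and inhibition was expressed relative to those controls.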

[8] = NCI Yeast Anticancer Drug Screen. Data for the sgs1 mgt1 strain (AID 161);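 also: 0% = growth of cultures given vehicle only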; conditions: S. cerevisiae sgs1 mgt1 strain, stronger effect = higher value
Method in brief: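 Growth of a repair-deficient yeast mutant was monitored after compound treatment and expressed as inhibition relative to vehicle-treated cultures.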

[9] = NCI Yeast Anticancer Drug Screen. Data for the CLN2oe strain (AID 163);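 also: 0% = growth of vehicle-only control cultures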; conditions: S. cerevisiae CLN2oe strain, stronger effect = higher value
Method in brief: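 Cells of an engineered yeast line with disturbed cell-cycle regulation are treated with compound. Inhibition of growth is then calculated relative to the vehicle-treated reference.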

[10] = NCI Yeast Anticancer Drug Screen. Data for the cln2 rad14 strain (AID 165);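 also: 0% = growth equal to vehicle treated cultures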; conditions: S. cerevisiae cln2 rad14 strain, stronger effect = higher value
Method in brief: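 Strain: cln2 rad14 yeast, altered in cell cycle control and DNA damage repair. Read-out: growth inhibition vs vehicle.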

[11] = NCI Yeast Anticancer Drug Screen. Data for the bub3 strain (AID 167); conditions: S. cerevisiae bub3 mutant strain, stronger effect = higher value
Method in brief: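 Yeast carrying a defined mutation is treated with each compound, and growth is compared with that of vehicle-exposed cells to give inhibition.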

[12] = NCI Yeast Anticancer Drug Screen. Data for the mlh1 strain (AID 171);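 also: 0% = growth of vehicle-treated control cultures of the same strain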; conditions: S. cerevisiae mlh1 strain growth inhibition, stronger effect = higher value
Method in brief: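 Test agents were incubated with yeast bearing a defined DNA damage repair or cell cycle control alteration; values are growth inhibition normalised to vehicle-treated cultures.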

[13] = NCI Yeast Anticancer Drug Screen. Data for the sgs1 strain (AID 173);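 also: 0% = growth of vehicle-only control cultures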; conditions: S. cerevisiae sgs1 mutant, stronger effect = higher value
Method in brief: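 Strain with an altered DNA repair or cell cycle pathway exposed to compound. Growth then measured. Value = inhibition versus vehicle control.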

[14] = NCI Yeast Anticancer Drug Screen. Data for the mlh1 rad18 strain (AID 175); conditions: S. cerevisiae mlh1 rad18 strain growth inhibition, stronger effect = higher value
Method in brief: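 A repair-deficient yeast strain is exposed to test compound, and growth is scored relative to vehicle-treated controls.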

[15] = NCI Yeast Anticancer Drug Screen. Data for the rad18 strain (AID 177); conditions: S. cerevisiae rad18 mutant growth inhibition, stronger effect = higher value
Method in brief: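 DNA-repair-defective yeast; compound treatment; growth inhibition scored against vehicle.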

[16] = NCI Yeast Anticancer Drug Screen. Data for the wt2 strain (AID 169);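 also: 0% = growth of vehicle-treated yeast cultures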; conditions: S. cerevisiae wt2 strain growth inhibition, stronger effect = higher value
Method in brief: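 Growth of compound-treated yeast is measured and expressed as inhibition relative to vehicle-only controls.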

[17] = at 5.0 µM (retest, dose inferred, filed as 0.5)
[18] = at 50.0 µM (retest, dose inferred, filed as 5.0)

O=C(NNC(=O)OCC(Cl)(Cl)Cl)OCC(Cl)(Cl)Cl
growth inhibition ([1]; at 1.2 µM): 0%
growth inhibition ([1]; at 3.7 µM): 0%
growth inhibition ([1]; at 11.0 µM): 2%
growth inhibition ([1]; at 33.0 µM): 2%
growth inhibition ([1]; at 100.0 µM): 31%
growth inhibition ([2]; at 1.2 µM): -1%
growth inhibition ([2]; at 3.7 µM): -2%
growth inhibition ([2]; at 11.0 µM): -3%
growth inhibition ([2]; at 33.0 µM): -3%
growth inhibition ([2]; at 100.0 µM): 11%
growth inhibition ([3]; at 1.2 µM): 0%
growth inhibition ([3]; at 3.7 µM): -2%
growth inhibition ([3]; at 11.0 µM): -1%
growth inhibition ([3]; at 33.0 µM): 0%
growth inhibition ([3]; at 100.0 µM): 11%
growth inhibition ([4]; at 1.2 µM): 0%
growth inhibition ([4]; at 3.7 µM): -4%
growth inhibition ([4]; at 11.0 µM): 48%
growth inhibition ([4]; at 33.0 µM): 91% (active)
growth inhibition ([4]; at 100.0 µM): 97% (active)
growth inhibition ([5]; at 1.2 µM): -1%
growth inhibition ([5]; at 3.7 µM): 0%
growth inhibition [5, 17]: -12%
growth inhibition ([5]; at 11.0 µM): 0%
growth inhibition ([5]; at 33.0 µM): 1%
growth inhibition [5, 18]: 1%
growth inhibition ([5]; at 50.0 µM): 20.6%
growth inhibition ([5]; at 100.0 µM): 23%
growth inhibition ([6]; at 1.2 µM): -6%
growth inhibition ([6]; at 3.7 µM): -8%
growth inhibition [6, 17]: -6%
growth inhibition ([6]; at 11.0 µM): -4%
growth inhibition ([6]; at 33.0 µM): 4%
growth inhibition [6, 18]: 6%
growth inhibition ([6]; at 50.0 µM): 20.9%
growth inhibition ([6]; at 100.0 µM): 32%
growth inhibition ([7]; at 1.2 µM): 1%
growth inhibition ([7]; at 3.7 µM): 1%
growth inhibition ([7]; at 11.0 µM): 3%
growth inhibition ([7]; at 33.0 µM): 6%
growth inhibition ([7]; at 100.0 µM): 26%
growth inhibition [8, 17]: 0%
growth inhibition [8, 18]: 96% (active)
growth inhibition ([8]; at 50.0 µM): 90.3% (active)
growth inhibition ([9]; at 1.2 µM): -1%
growth inhibition ([9]; at 3.7 µM): -5%
growth inhibition ([9]; at 11.0 µM): -2%
growth inhibition ([9]; at 33.0 µM): 9%
growth inhibition ([9]; at 100.0 µM): 38%
growth inhibition [10, 17]: 4%
growth inhibition [10, 18]: 11%
growth inhibition ([10]; at 50.0 µM): -12.9%
growth inhibition ([11]; at 1.2 µM): -3%
growth inhibition ([11]; at 3.7 µM): -8%
growth inhibition [11, 17]: -5%
growth inhibition ([11]; at 11.0 µM): -6%
growth inhibition ([11]; at 33.0 µM): -4%
growth inhibition [11, 18]: 7%
growth inhibition ([11]; at 50.0 µM): 6.9%
growth inhibition ([11]; at 100.0 µM): 20%
growth inhibition ([12]; at 1.2 µM): -1%
growth inhibition ([12]; at 3.7 µM): -2%
growth inhibition ([12]; at 11.0 µM): 20%
growth inhibition ([12]; at 33.0 µM): 88% (active)
growth inhibition ([12]; at 100.0 µM): 96% (active)
growth inhibition ([13]; at 1.2 µM): -3%
growth inhibition ([13]; at 3.7 µM): -1%
growth inhibition ([13]; at 11.0 µM): 42%
growth inhibition ([13]; at 33.0 µM): 92% (active)
growth inhibition ([13]; at 100.0 µM): 97% (active)
growth inhibition [14, 17]: -1%
growth inhibition [14, 18]: 3%
growth inhibition ([14]; at 50.0 µM): 0.3%
growth inhibition ([15]; at 1.2 µM): -1%
growth inhibition ([15]; at 3.7 µM): 0%
growth inhibition ([15]; at 11.0 µM): 3%
growth inhibition ([15]; at 33.0 µM): 13%
growth inhibition ([15]; at 100.0 µM): 53%

N#Cc1cc(N(CCCl)CCCl)c([N+](=O)[O-])cc1[N+](=O)[O-]
growth inhibition ([1]; at 1.2 µM): 7%
growth inhibition ([1]; at 3.7 µM): 19%
growth inhibition ([1]; at 11.0 µM): 28%
growth inhibition ([1]; at 33.0 µM): 67%
growth inhibition ([1]; at 100.0 µM): 85% (active)
growth inhibition ([2]; at 1.2 µM): -6%
growth inhibition ([2]; at 3.7 µM): 4%
growth inhibition ([2]; at 11.0 µM): -7%
growth inhibition ([2]; at 33.0 µM): 2%
growth inhibition ([2]; at 100.0 µM): 58%
growth inhibition ([3]; at 1.2 µM): 15%
growth inhibition ([3]; at 3.7 µM): 17%
growth inhibition ([3]; at 11.0 µM): 11%
growth inhibition ([3]; at 33.0 µM): 32%
growth inhibition ([3]; at 100.0 µM): 39%
growth inhibition ([4]; at 1.2 µM): -2%
growth inhibition ([4]; at 3.7 µM): -8%
growth inhibition ([4]; at 11.0 µM): -4%
growth inhibition ([4]; at 33.0 µM): 28%
growth inhibition ([4]; at 100.0 µM): 87% (active)
growth inhibition ([5]; at 1.2 µM): -4%
growth inhibition ([5]; at 3.7 µM): -8%
growth inhibition [5, 17]: 5%
growth inhibition ([5]; at 11.0 µM): 10%
growth inhibition ([5]; at 33.0 µM): 40%
growth inhibition [5, 18]: 42%
growth inhibition ([5]; at 50.0 µM): 87.4% (active)
growth inhibition ([5]; at 100.0 µM): 65%
growth inhibition ([6]; at 1.2 µM): 22%
growth inhibition ([6]; at 3.7 µM): 24%
growth inhibition [6, 17]: -43%
growth inhibition ([6]; at 11.0 µM): 23%
growth inhibition ([6]; at 33.0 µM): 28%
growth inhibition [6, 18]: 11%
growth inhibition ([6]; at 50.0 µM): 88.8% (active)
growth inhibition ([6]; at 100.0 µM): 67%
growth inhibition ([7]; at 1.2 µM): 3%
growth inhibition ([7]; at 3.7 µM): 7%
growth inhibition ([7]; at 11.0 µM): 19%
growth inhibition ([7]; at 33.0 µM): 61%
growth inhibition ([7]; at 100.0 µM): 88% (active)
growth inhibition [8, 17]: -19%
growth inhibition [8, 18]: 46%
growth inhibition ([8]; at 50.0 µM): 90.3% (active)
growth inhibition ([9]; at 1.2 µM): 2%
growth inhibition ([9]; at 3.7 µM): 6%
growth inhibition ([9]; at 11.0 µM): -2%
growth inhibition ([9]; at 33.0 µM): 14%
growth inhibition ([9]; at 100.0 µM): 71% (active)
growth inhibition [10, 17]: 11%
growth inhibition [10, 18]: 43%
growth inhibition ([10]; at 50.0 µM): 79.5% (active)
growth inhibition ([11]; at 1.2 µM): 11%
growth inhibition ([11]; at 3.7 µM): 10%
growth inhibition [11, 17]: -11%
growth inhibition ([11]; at 11.0 µM): -7%
growth inhibition ([11]; at 33.0 µM): 31%
growth inhibition [11, 18]: 40%
growth inhibition ([11]; at 50.0 µM): 84.9% (active)
growth inhibition ([11]; at 100.0 µM): 79% (active)
growth inhibition ([16]; at 1.2 µM): 4%
growth inhibition ([16]; at 3.7 µM): 6%
growth inhibition ([16]; at 11.0 µM): 8%
growth inhibition ([16]; at 33.0 µM): 36%
growth inhibition ([16]; at 100.0 µM): 80% (active)
growth inhibition ([12]; at 1.2 µM): 34%
growth inhibition ([12]; at 3.7 µM): 4%
growth inhibition ([12]; at 11.0 µM): 34%
growth inhibition ([12]; at 33.0 µM): 70% (active)
growth inhibition ([12]; at 100.0 µM): 92% (active)
growth inhibition ([13]; at 1.2 µM): 29%
growth inhibition ([13]; at 3.7 µM): 31%
growth inhibition ([13]; at 11.0 µM): 44%
growth inhibition ([13]; at 33.0 µM): 82% (active)
growth inhibition ([13]; at 100.0 µM): 92% (active)
growth inhibition [14, 17]: 21%
growth inhibition [14, 18]: 76% (active)
growth inhibition ([14]; at 50.0 µM): 80.5% (active)
growth inhibition ([15]; at 1.2 µM): 64%
growth inhibition ([15]; at 3.7 µM): 82% (active)
growth inhibition ([15]; at 11.0 µM): 89% (active)
growth inhibition ([15]; at 33.0 µM): 95% (active)
growth inhibition ([15]; at 100.0 µM): 95% (active)
